# ChEMBL document CHEMBL2218924, “A broad activity screen in support of a chemogenomic map for kinase signalling research and drug discovery” (Biochem J, 2013)
# Assays:
# [1] = target: T1, Tyrosine-protein kinase receptor TYRO3 (Homo sapiens) (UniProt Q06418); settings: at 1 µM
# T1 sequence (whole entry): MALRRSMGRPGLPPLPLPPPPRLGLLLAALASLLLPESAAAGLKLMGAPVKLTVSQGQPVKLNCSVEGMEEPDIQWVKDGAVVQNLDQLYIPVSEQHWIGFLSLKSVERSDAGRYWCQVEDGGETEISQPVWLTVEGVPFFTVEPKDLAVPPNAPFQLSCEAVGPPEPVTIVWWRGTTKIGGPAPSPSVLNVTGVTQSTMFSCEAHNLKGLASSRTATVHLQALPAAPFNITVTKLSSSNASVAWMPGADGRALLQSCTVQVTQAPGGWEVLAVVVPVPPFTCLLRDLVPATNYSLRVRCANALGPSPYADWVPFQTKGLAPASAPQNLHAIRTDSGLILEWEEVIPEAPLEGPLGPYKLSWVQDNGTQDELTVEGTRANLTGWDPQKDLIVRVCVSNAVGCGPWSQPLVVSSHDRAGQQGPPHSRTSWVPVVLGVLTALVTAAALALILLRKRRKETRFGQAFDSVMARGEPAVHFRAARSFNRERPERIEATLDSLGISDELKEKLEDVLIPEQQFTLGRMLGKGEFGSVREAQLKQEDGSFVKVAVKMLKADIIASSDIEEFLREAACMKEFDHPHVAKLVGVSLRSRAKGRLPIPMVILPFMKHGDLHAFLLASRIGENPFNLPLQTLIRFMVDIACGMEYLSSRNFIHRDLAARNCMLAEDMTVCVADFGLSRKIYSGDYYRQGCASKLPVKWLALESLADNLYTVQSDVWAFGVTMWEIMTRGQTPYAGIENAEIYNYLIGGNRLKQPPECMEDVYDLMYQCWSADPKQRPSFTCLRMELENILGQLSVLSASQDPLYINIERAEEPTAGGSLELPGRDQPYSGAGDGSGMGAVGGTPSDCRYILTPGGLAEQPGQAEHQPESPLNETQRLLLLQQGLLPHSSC
# [2] = target: T1, Tyrosine-protein kinase receptor TYRO3 (Homo sapiens); settings: at 10 µM
# [3] = target: Ribosomal protein S6 kinase alpha-1 (Homo sapiens) (UniProt Q15418); settings: at 1 µM
# Ribosomal protein S6 kinase alpha-1 (Homo sapiens), sequence (Q15418 whole entry): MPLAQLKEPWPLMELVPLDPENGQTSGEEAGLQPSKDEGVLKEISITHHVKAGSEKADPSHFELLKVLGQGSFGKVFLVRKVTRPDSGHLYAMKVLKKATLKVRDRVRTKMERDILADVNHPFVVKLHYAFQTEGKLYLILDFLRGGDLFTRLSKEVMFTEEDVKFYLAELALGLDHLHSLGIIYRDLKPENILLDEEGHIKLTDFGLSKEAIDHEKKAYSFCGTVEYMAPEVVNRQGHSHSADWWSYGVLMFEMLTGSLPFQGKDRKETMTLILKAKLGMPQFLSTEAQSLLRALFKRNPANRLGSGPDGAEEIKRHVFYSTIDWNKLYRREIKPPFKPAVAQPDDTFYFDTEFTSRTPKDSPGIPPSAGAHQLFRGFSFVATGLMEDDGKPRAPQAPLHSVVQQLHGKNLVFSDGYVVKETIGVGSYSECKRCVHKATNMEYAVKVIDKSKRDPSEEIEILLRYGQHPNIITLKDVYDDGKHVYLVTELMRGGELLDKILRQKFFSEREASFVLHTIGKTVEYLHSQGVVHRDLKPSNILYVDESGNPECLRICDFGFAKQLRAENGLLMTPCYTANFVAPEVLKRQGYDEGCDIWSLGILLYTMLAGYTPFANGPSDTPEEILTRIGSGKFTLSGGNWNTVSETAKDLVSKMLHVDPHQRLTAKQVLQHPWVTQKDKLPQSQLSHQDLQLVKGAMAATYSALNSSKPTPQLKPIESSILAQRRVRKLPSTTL
# [4] = target: Ribosomal protein S6 kinase alpha-3 (Homo sapiens) (UniProt P51812); settings: at 1 µM
# Ribosomal protein S6 kinase alpha-3 (Homo sapiens), sequence (P51812 whole entry): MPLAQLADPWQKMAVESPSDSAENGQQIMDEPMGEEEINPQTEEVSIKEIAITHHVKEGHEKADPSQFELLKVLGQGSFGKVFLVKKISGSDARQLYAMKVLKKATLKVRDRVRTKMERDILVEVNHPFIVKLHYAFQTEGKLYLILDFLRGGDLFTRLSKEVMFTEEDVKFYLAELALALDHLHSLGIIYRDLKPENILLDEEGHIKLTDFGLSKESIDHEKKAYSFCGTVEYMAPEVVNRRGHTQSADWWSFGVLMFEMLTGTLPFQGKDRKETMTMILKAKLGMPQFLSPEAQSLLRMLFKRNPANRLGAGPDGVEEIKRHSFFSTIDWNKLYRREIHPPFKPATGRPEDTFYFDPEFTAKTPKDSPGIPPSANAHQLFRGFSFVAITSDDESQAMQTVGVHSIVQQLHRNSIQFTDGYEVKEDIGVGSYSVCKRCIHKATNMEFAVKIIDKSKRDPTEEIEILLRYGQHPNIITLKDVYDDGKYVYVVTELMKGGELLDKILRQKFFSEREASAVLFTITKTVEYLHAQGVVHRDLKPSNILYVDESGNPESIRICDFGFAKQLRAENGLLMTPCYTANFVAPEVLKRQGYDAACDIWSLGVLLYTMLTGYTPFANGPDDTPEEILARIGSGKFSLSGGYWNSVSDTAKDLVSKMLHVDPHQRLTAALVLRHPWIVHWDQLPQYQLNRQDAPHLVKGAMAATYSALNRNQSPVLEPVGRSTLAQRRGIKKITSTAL
# [5] = target: Ribosomal protein S6 kinase alpha-3 (Homo sapiens) (UniProt P51812); settings: at 10 µM
# [6] = target: Ribosomal protein S6 kinase alpha-2 (Homo sapiens) (UniProt Q15349); settings: at 1 µM
# Ribosomal protein S6 kinase alpha-2 (Homo sapiens), sequence (Q15349 whole entry): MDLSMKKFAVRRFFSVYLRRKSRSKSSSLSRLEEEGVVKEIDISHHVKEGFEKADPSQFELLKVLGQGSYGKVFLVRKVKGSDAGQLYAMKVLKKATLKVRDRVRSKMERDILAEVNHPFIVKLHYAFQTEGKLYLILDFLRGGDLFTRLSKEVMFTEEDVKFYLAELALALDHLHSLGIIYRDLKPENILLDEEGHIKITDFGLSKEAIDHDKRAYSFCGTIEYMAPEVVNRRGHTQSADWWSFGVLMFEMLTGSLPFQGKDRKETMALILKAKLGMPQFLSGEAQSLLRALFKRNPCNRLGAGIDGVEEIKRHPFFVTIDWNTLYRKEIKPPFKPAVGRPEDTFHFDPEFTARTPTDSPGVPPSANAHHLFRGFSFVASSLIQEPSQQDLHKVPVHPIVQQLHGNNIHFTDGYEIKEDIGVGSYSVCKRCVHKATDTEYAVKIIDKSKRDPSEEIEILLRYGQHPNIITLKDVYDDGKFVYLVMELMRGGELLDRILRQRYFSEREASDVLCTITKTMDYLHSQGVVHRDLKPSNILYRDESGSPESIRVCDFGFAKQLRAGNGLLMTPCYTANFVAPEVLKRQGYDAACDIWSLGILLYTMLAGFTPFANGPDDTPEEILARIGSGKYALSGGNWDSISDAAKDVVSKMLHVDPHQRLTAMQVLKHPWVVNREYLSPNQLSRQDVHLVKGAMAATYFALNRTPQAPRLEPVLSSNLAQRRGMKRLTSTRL
# [7] = target: Ribosomal protein S6 kinase alpha-2 (Homo sapiens) (UniProt Q15349); settings: at 10 µM
# [8] = target: Ribosomal protein S6 kinase alpha-6 (Homo sapiens) (UniProt Q9UK32); settings: at 1 µM
# Ribosomal protein S6 kinase alpha-6 (Homo sapiens), sequence (Q9UK32 whole entry): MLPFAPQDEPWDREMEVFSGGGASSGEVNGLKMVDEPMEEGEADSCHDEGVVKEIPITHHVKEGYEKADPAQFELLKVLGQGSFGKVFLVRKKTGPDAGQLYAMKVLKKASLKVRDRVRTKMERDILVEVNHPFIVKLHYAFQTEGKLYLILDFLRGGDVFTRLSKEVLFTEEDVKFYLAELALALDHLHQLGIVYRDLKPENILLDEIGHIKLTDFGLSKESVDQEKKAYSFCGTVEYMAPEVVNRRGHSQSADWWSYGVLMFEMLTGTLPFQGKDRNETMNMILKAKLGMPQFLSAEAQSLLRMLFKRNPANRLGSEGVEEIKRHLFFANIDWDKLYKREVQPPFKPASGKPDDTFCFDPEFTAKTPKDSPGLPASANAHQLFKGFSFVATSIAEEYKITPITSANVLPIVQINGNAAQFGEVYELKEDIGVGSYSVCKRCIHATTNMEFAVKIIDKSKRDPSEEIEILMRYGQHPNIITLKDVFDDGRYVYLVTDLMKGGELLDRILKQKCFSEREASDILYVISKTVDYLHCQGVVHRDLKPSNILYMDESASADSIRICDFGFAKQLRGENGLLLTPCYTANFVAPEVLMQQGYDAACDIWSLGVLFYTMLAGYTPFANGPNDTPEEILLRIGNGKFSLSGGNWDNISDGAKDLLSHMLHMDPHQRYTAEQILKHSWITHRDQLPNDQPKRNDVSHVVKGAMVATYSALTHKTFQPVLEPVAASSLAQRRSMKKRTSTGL
# [9] = target: Ribosomal protein S6 kinase alpha-6 (Homo sapiens) (UniProt Q9UK32); settings: at 10 µM
# [10] = target: Mitogen-activated protein kinase 14 (Homo sapiens) (UniProt Q16539); settings: at 1 µM
# Mitogen-activated protein kinase 14 (Homo sapiens), sequence (Q16539 whole entry): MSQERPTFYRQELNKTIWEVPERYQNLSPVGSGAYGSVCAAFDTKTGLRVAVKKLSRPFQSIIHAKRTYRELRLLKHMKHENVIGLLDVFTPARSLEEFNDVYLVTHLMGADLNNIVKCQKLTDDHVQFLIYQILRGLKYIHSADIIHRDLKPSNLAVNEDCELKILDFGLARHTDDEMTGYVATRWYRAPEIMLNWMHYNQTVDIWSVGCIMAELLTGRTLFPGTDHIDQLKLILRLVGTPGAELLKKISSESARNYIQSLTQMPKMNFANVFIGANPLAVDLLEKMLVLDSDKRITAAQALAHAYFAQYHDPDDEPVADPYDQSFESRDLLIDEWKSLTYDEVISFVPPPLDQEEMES
# [11] = target: Mitogen-activated protein kinase 14 (Homo sapiens) (UniProt Q16539); settings: at 10 µM
# [12] = target: Mitogen-activated protein kinase 11 (Homo sapiens) (UniProt Q15759); settings: at 1 µM
# Mitogen-activated protein kinase 11 (Homo sapiens), sequence (Q15759 whole entry): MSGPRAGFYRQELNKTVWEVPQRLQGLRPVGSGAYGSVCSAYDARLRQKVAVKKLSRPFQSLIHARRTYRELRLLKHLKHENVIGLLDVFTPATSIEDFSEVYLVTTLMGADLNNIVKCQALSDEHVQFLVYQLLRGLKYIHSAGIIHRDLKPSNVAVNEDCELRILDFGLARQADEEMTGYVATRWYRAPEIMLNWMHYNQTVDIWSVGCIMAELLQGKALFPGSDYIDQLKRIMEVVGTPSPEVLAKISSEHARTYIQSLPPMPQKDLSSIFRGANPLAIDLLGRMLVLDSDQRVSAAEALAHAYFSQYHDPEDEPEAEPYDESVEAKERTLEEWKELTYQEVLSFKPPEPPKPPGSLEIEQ
# [13] = target: Mitogen-activated protein kinase 11 (Homo sapiens) (UniProt Q15759); settings: at 10 µM
# [14] = target: T2, Mitogen-activated protein kinase 12 (Homo sapiens) (UniProt P53778); settings: at 1 µM
# T2 sequence (whole entry): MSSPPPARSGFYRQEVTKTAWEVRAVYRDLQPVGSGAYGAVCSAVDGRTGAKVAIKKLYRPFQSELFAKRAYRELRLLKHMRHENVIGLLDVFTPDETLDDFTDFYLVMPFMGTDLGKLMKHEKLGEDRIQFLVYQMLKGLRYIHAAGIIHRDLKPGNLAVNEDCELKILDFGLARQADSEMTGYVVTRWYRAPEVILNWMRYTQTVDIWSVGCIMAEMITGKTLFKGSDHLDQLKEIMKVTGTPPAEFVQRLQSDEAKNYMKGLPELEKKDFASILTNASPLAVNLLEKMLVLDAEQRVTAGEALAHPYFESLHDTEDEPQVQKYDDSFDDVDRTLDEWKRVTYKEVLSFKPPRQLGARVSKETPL
# [15] = target: T2, Mitogen-activated protein kinase 12 (Homo sapiens); settings: at 10 µM
# [16] = target: T3, Mitogen-activated protein kinase 13 (Homo sapiens) (UniProt O15264); settings: at 1 µM
# T3 sequence (whole entry): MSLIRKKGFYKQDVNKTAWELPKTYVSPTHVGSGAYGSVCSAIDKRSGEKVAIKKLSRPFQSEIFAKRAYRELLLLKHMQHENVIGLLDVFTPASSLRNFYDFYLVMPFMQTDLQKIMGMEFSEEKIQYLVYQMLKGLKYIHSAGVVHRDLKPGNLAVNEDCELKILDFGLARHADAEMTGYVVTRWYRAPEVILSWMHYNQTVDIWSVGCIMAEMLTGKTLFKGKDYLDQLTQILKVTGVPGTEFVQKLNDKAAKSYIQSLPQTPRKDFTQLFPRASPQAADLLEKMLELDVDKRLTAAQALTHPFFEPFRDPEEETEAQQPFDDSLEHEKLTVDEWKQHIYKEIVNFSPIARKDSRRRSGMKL
# [17] = target: Ribosomal protein S6 kinase alpha-1 (Homo sapiens) (UniProt Q15418); settings: at 10 µM
# [18] = target: T4, Serine/threonine-protein kinase Sgk1 (Homo sapiens) (UniProt O00141); settings: at 1 µM
# T4 sequence (whole entry): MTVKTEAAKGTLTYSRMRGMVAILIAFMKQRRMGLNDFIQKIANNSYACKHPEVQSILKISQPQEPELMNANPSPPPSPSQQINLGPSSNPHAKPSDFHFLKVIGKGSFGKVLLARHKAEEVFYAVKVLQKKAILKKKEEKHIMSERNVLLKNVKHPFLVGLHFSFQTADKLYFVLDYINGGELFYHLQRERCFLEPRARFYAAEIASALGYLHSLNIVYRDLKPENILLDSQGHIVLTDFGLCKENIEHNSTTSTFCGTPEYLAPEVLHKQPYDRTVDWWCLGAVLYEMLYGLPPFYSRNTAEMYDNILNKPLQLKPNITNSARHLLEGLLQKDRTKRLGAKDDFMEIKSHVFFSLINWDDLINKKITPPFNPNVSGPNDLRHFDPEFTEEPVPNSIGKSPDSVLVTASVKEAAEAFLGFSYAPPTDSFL
# [19] = target: T4, Serine/threonine-protein kinase Sgk1 (Homo sapiens); settings: at 10 µM
# [20] = target: T3, Mitogen-activated protein kinase 13 (Homo sapiens); settings: at 10 µM
smiles,measurement,setting,value
CC(C)(C)c1cc(C=C(C#N)C#N)cc(Br)c1O,residual activity,[1],112%
same,residual activity,[2],104%
same,residual activity,[3],111%
same,residual activity,[4],100%
same,residual activity,[5],78%
same,residual activity,[6],106%
same,residual activity,[7],82%
same,residual activity,[8],98%
same,residual activity,[9],106%
same,residual activity,[10],107%
same,residual activity,[11],112%
same,residual activity,[12],110%
same,residual activity,[13],101%
same,residual activity,[14],107%
same,residual activity,[15],110%
same,residual activity,[16],101%
Oc1ccc(-c2nc(-c3ccc(F)cc3)c(-c3ccncc3)[nH]2)cc1,residual activity,[10],1%
same,residual activity,[11],1%
same,residual activity,[14],112%
same,residual activity,[15],67%
CN[C@@H]1C[C@H]2O[C@@](C)([C@@H]1OC)n1c3ccccc3c3c4c(c5c6ccccc6n2c5c31)C(=O)NC4,residual activity,[10],81%
same,residual activity,[11],79%
same,residual activity,[12],97%
same,residual activity,[13],89%
CC(C)[C@H](CO)Nc1nc(Nc2cccc(Cl)c2)c2ncn(C(C)C)c2n1,residual activity,[1],85%
same,residual activity,[2],78%
same,residual activity,[3],77%
same,residual activity,[17],19%
same,residual activity,[4],62%
same,residual activity,[5],15%
same,residual activity,[6],75%
same,residual activity,[7],21%
same,residual activity,[8],40%
same,residual activity,[9],24%
same,residual activity,[10],88%
same,residual activity,[11],80%
same,residual activity,[12],101%
same,residual activity,[13],96%
same,residual activity,[15],98%
CO[C@H]1[C@@H](OC)C[C@H](C)[C@@H](OC)C2=CC(=O)C=C(NC(=O)/C(C)=C/C=C/[C@H](OC)[C@@H](OC(N)=O)/C(C)=C/[C@@H]1C)C2=O,residual activity,[10],95%
same,residual activity,[11],106%
same,residual activity,[14],110%
same,residual activity,[15],99%
COc1cc(OC)c(/C=C2\C(=O)Nc3ccccc32)c(OC)c1,residual activity,[3],102%
same,residual activity,[17],101%
same,residual activity,[4],63%
same,residual activity,[5],57%
same,residual activity,[6],96%
same,residual activity,[7],97%
same,residual activity,[8],103%
same,residual activity,[9],95%
same,residual activity,[10],89%
same,residual activity,[11],85%
same,residual activity,[12],99%
same,residual activity,[13],92%
same,residual activity,[14],97%
same,residual activity,[15],96%
same,residual activity,[18],82%
same,residual activity,[19],86%
c1ccc(-c2n[nH]cc2-c2ccnc3ccccc23)nc1,residual activity,[14],101%
C[S+]([O-])c1ccc(-c2nc(-c3ccc(F)cc3)c(-c3ccncc3)[nH]2)cc1 (stereo not given),residual activity,[1],107%
same,residual activity,[17],80%
same,residual activity,[4],108%
same,residual activity,[5],97%
same,residual activity,[6],107%
same,residual activity,[7],96%
same,residual activity,[8],114%
same,residual activity,[9],113%
same,residual activity,[14],114%
same,residual activity,[15],86%
same,residual activity,[16],111%
same,residual activity,[18],96%
same,residual activity,[19],124%
O=C(O)c1ccc2c3c1cccc3c(=O)n1c3ccccc3nc21,residual activity,[14],106%
same,residual activity,[15],102%
COC(=O)[C@@]1(O)C[C@H]2O[C@]1(C)n1c3ccccc3c3c4c(c5c6ccccc6n2c5c31)C(=O)NC4,residual activity,[1],6%
same,residual activity,[2],2%
same,residual activity,[3],1%
same,residual activity,[17],2%
same,residual activity,[4],1%
same,residual activity,[5],1%
same,residual activity,[6],0%
same,residual activity,[7],1%
same,residual activity,[8],-2%
same,residual activity,[9],3%
same,residual activity,[10],92%
same,residual activity,[11],67%
same,residual activity,[12],77%
same,residual activity,[13],29%
same,residual activity,[14],23%
same,residual activity,[15],2%
same,residual activity,[16],58%
same,residual activity,[20],10%
same,residual activity,[18],4%
same,residual activity,[19],1%
CCOC(=O)c1c(C)[nH]c(/C=C2\C(=O)Nc3ccccc32)c1C,residual activity,[14],99%
same,residual activity,[15],95%
O=C1NC(=O)/C(=C\c2ccc3nccnc3c2)S1,residual activity,[14],100%
same,residual activity,[15],61%
CC(=O)c1ccc(N2CCOCC2)cc1O,residual activity,[14],110%
same,residual activity,[15],102%
Nc1ncnc2[nH]nc(Nc3ccc(F)cc3)c12,residual activity,[14],101%
same,residual activity,[15],96%
CN(C)CCCn1cc(C2=C(c3c[nH]c4ccccc34)C(=O)NC2=O)c2ccccc21,residual activity,[14],125%
same,residual activity,[15],131%
Nc1n[nH]c2nnc(-c3c(-c4ccccc4)nn4ccccc34)cc12,residual activity,[14],91%
same,residual activity,[15],69%
Oc1n[nH]c2nnc(-c3c(-c4ccccc4)nn4ccccc34)cc12,residual activity,[14],96%
same,residual activity,[15],90%
O=C1Nc2cc(Br)ccc2/C1=C1/Nc2ccccc2/C1=N\O,residual activity,[14],95%
same,residual activity,[15],94%
O=c1cc(N2CCOCC2)oc2c1ccc1ccccc12,residual activity,[14],104%
same,residual activity,[15],90%
COc1ccc(C(=O)Nc2sc3c(c2C(N)=O)CCCC3)cc1OC,residual activity,[14],95%
same,residual activity,[15],83%
